PubChem BioAssay AID1159580 (chemical genetic matrix, 2015)
Among all 5,500 compounds or so, about 2,000 (36%) were called active. Inconclusive results (about 18%) are left out. Rule as the data show it: active = normalized growth mostly below about 0.91 (no sharp cut-off); inconclusive = no clear call, values can overlap the other calls; inactive = mostly above about 0.92. The list shows a part of the results.

Experiment: chemical genetic growth profiling, strain panel (AID 1159580);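 also: tested at 20 µM; growth read once vehicle control cultures reached saturation at 30 °C; 1 = growth at the plate median or of vehicle wells; lower values mean less growth of the strain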
Conditions: growth OD
[1] = S. cerevisiae deletion strains, locus YAL013W, strain DEP1, active compounds read low
[2] = S. cerevisiae deletion strains, locus YBR229C, strain ROT2, active compounds read low
[3] = S. cerevisiae deletion strains, locus YDL101C, strain DUN1, active compounds read low
[4] = S. cerevisiae deletion strains, locus YDL134C, strain PPH21, active compounds read low
[5] = S. cerevisiae deletion strains, locus YDR150W, strain NUM1, active compounds read low
[6] = S. cerevisiae deletion strains, locus YEL061C, strain CIN8, active compounds read low
[7] = S. cerevisiae deletion strains, locus YGR078C, strain PAC10, active compounds read low
[8] = S. cerevisiae deletion strains, locus YGR229C, strain SMI1, active compounds read low
[9] = S. cerevisiae deletion strains, locus YHR030C, strain SLT2, active compounds read low
[10] = S. cerevisiae deletion strains, locus YHR087W, strain rtc3, active compounds read low
[11] = S. cerevisiae deletion strains, locus YJR043C, strain POL32, active compounds read low
[12] = S. cerevisiae deletion strains, locus YJR075W, strain HOC1, active compounds read low
[13] = S. cerevisiae deletion strains, locus YKL190W, strain CNB1, active compounds read low
[14] = S. cerevisiae deletion strains, locus YLR039C, strain RIC1, active compounds read low
[15] = S. cerevisiae deletion strains, locus YLR058C, strain SHM2 (second series), active compounds read low
[16] = S. cerevisiae deletion strains, locus YLR085C, strain ARP6, active compounds read low
[17] = S. cerevisiae deletion strains, locus YLR262C, strain YPT6, active compounds read low
[18] = S. cerevisiae deletion strains, locus YML094W, strain GIM5, active compounds read low
[19] = S. cerevisiae deletion strains, locus YMR219W, strain ESC1, active compounds read low
[20] = S. cerevisiae deletion strains, locus YMR263W, strain SAP30, active compounds read low
[21] = S. cerevisiae deletion strains, locus YMR307W, strain GAS1, active compounds read low
[22] = S. cerevisiae deletion strains, locus YNL153C, strain GIM3, active compounds read low
[23] = S. cerevisiae deletion strains, locus YNL298W, strain CLA4 (second series), active compounds read low
[24] = S. cerevisiae deletion strains, locus YNL322C, strain KRE1, active compounds read low
[25] = S. cerevisiae deletion strains, locus YNR030W, strain Alg12, active compounds read low
[26] = S. cerevisiae deletion strains, locus YPL055C, strain LGE1, active compounds read low
[27] = S. cerevisiae deletion strains, locus YPL241C, strain CIN2, active compounds read low
[28] = S. cerevisiae deletion strains, locus YPR135W, strain CTF4, active compounds read low
[29] = S. cerevisiae strains, strain wild type, active compounds read low
[30] = S. cerevisiae deletion strains, locus YJL187C, strain SWE1, active compounds read low
[31] = S. cerevisiae deletion strains, locus YOL006C, strain TOP1, active compounds read low
[32] = S. cerevisiae deletion strains, locus YNL128W, strain TEP1, active compounds read low

Measured: normalized growth

CCOC(=O)c1sc(S(C)(=O)=O)c2c1CCCC2O (stereo unspecified)
inactive: [1] 1.02 | [2] 1 | [3] 0.995 | [4] 1.01 | [5] 0.95 | [6] 1.02 | [7] 1 | [8] 1 | [9] 1.03 | [10] 0.995 | [11] 0.98 | [12] 1.01 | [13] 1 | [14] 1.05 | [15] 1.01 | [16] 1.08 | [17] 1.04 | [18] 1.03 | [19] 1.01 | [20] 1.04 | [21] 1.08 | [22] 1 | [23] 1.03 | [24] 1.02 | [25] 1.03 | [26] 0.952 | [27] 1.02 | [28] 1.05 | [29] 1.01

CCOC(=O)c1sc(SC(C)C)c2c1CCCC2=O
inactive: [1] 0.979 | [2] 0.969 | [3] 0.973 | [5] 1.06 | [7] 0.982 | [10] 0.978 | [11] 1.02 | [12] 0.93 | [15] 0.974 | [17] 0.864 | [18] 0.911 | [19] 0.969 | [20] 1.03 | [22] 0.978 | [24] 0.97 | [31] 0.738 | [26] 1.04 | [28] 0.762 | [29] 0.951
active: [4] 0.82 | [6] 0.795 | [9] 0.53 | [30] 0.851 | [14] 0.785 | [16] 0.646 | [23] 0.835 | [25] 0.884 | [27] 0.801

Cn1[nH]c(=O)cc1C(=O)NN
inactive: [1] 1 | [2] 1.02 | [3] 1 | [4] 0.996 | [5] 1.01 | [6] 1.03 | [7] 1 | [9] 1.11 | [10] 1 | [30] 0.998 | [11] 1.01 | [12] 0.992 | [14] 0.998 | [15] 0.985 | [16] 0.978 | [17] 1.11 | [18] 0.99 | [19] 1 | [20] 0.991 | [21] 0.899 | [32] 0.981 | [22] 1.05 | [23] 1.03 | [24] 0.995 | [25] 1.01 | [26] 0.995 | [27] 0.992 | [28] 1.12 | [29] 0.986

COC(=O)C1OC(=O)C2OC23C1(C)CCC1C2(C)C(OC(C)=O)CC(OC(C)=O)C(C)(C)C2CC(=O)C13C (stereo unspecified)
inactive: [1] 1.02 | S. cerevisiae deletion strains, locus YBR021W, strain FUR4, active compounds read low 0.914 | [2] 1 | S. cerevisiae deletion strains, locus YCL029C, strain bik1, active compounds read low 0.987 | S. cerevisiae deletion strains, locus YDL035C, strain GPR1, active compounds read low 1 | S. cerevisiae deletion strains, locus YDL074C, strain BRE1, active compounds read low 1.03 | [3] 0.997 | [4] 0.998 | S. cerevisiae deletion strains, locus YDL185W, strain tfp1, active compounds read low 0.962 | S. cerevisiae deletion strains, locus YDL192W, strain arf1, active compounds read low 0.988 | S. cerevisiae deletion strains, locus YDR101C, strain arx1, active compounds read low 0.999 | [5] 0.969 | S. cerevisiae deletion strains, locus YDR162C, strain NBP2, active compounds read low 1.01 | S. cerevisiae deletion strains, locus YDR318W, strain mcm21, active compounds read low 0.988 | S. cerevisiae deletion strains, locus YDR388W, active compounds read low 1 | S. cerevisiae deletion strains, locus YDR502C, strain sam2, active compounds read low 0.996 | [6] 1 | S. cerevisiae deletion strains, locus YER110C, active compounds read low 0.985 | S. cerevisiae deletion strains, locus YER155C, strain BEM2, active compounds read low 0.929 | S. cerevisiae deletion strains, locus YER167W, strain BCK2, active compounds read low 0.984 | S. cerevisiae deletion strains, locus YGL078C, strain dbp3, active compounds read low 0.979 | S. cerevisiae deletion strains, locus YGL086W, strain mad1, active compounds read low 0.982 | S. cerevisiae deletion strains, locus YGL248W, strain PDE1, active compounds read low 0.983 | [7] 1 | S. cerevisiae deletion strains, locus YGR135W, strain pre9, active compounds read low 0.997 | [8] 1 | S. cerevisiae deletion strains, locus YGR252W, strain gcn5, active compounds read low 1.01 | [9] 0.997 | S. cerevisiae deletion strains, locus YHR079C, strain IRE1 (second series), active compounds read low 0.998 | S. cerevisiae deletion strains, locus YHR094C, strain hxt1, active compounds read low 0.972 | S. cerevisiae deletion strains, locus YHR129C, strain ARP1, active compounds read low 1 | S. cerevisiae deletion strains, locus YHR200W, strain rpn10, active compounds read low 0.985 | S. cerevisiae deletion strains, locus YIL066C, strain RNR3, active compounds read low 1 | S. cerevisiae deletion strains, locus YIL073C, strain SPO22, active compounds read low 0.883 | S. cerevisiae deletion strains, locus YIL125W, strain kgd1, active compounds read low 1 | S. cerevisiae deletion strains, locus YIR030C, strain dcg1, active compounds read low 0.998 | S. cerevisiae deletion strains, locus YJL095W, strain BCK1, active compounds read low 1.05 | S. cerevisiae deletion strains, locus YJL134W, strain LCB3, active compounds read low 0.994 | S. cerevisiae deletion strains, locus YJL168C, strain set2, active compounds read low 1 | S. cerevisiae deletion strains, locus YJL187C, strain SWE1 (second series), active compounds read low 0.996 | [11] 0.984 | [12] 1.01 | S. cerevisiae deletion strains, locus YKL009W, strain mrt4, active compounds read low 0.967 | S. cerevisiae deletion strains, locus YKL068W, active compounds read low 0.983 | S. cerevisiae deletion strains, locus YKL085W, strain MDH1 (second series), active compounds read low 0.984 | S. cerevisiae deletion strains, locus YKL085W, strain MDH1, active compounds read low 0.984 | [13] 1 | S. cerevisiae deletion strains, locus YKR001C, strain vps1, active compounds read low 0.983 | [14] 0.963 | S. cerevisiae deletion strains, locus YLR058C, strain SHM2, active compounds read low 1 | S. cerevisiae deletion strains, locus YLR102C, strain apc9, active compounds read low 0.996 | [17] 0.966 | S. cerevisiae deletion strains, locus YLR268W, strain sec22, active compounds read low 0.996 | S. cerevisiae deletion strains, locus YLR330W, strain CHS5, active compounds read low 0.995 | S. cerevisiae deletion strains, locus YLR342W, strain FKS1 (second series), active compounds read low 0.985 | S. cerevisiae deletion strains, locus YLR371W, strain rom2, active compounds read low 0.981 | S. cerevisiae deletion strains, locus YLR418C, strain cdc73, active compounds read low 1.05 | S. cerevisiae deletion strains, locus YML016C, strain PPZ1, active compounds read low 0.997 | S. cerevisiae deletion strains, locus YML032C, strain rad52, active compounds read low 0.977 | S. cerevisiae deletion strains, locus YML124C, strain tub3, active compounds read low 0.992 | S. cerevisiae deletion strains, locus YMR078C, strain ctf18, active compounds read low 0.992 | S. cerevisiae deletion strains, locus YMR223W, strain ubp8, active compounds read low 0.974 | [20] 0.994 | [21] 1 | S. cerevisiae deletion strains, locus YNL067W, strain RPL9B, active compounds read low 0.994 | [32] 1.02 | [22] 1 | S. cerevisiae deletion strains, locus YNL233W, strain BNI4, active compounds read low 1.01 | S. cerevisiae deletion strains, locus YNL250W, strain rad50, active compounds read low 0.987 | S. cerevisiae deletion strains, locus YNL271C, strain bni1, active compounds read low 0.995 | S. cerevisiae deletion strains, locus YNL298W, strain CLA4, active compounds read low 0.985 | S. cerevisiae deletion strains, locus YNL307C, strain MCK1, active compounds read low 0.988 | [24] 1.01 | S. cerevisiae deletion strains, locus YNR052C, strain pop2, active compounds read low 0.986 | [31] 1.04 | S. cerevisiae deletion strains, locus YOL012C, strain htz1 0.841 | S. cerevisiae deletion strains, locus YOL147C, strain pex11, active compounds read low 0.99 | S. cerevisiae deletion strains, locus YOR061W, strain CKA2, active compounds read low 1 | S. cerevisiae deletion strains, locus YOR069W, strain VPS5, active compounds read low 0.996 | S. cerevisiae deletion strains, locus YOR136W, strain idh2, active compounds read low 0.985 | S. cerevisiae deletion strains, locus YOR144C, strain elg1, active compounds read low 0.993 | S. cerevisiae deletion strains, locus YOR184W, strain ser1, active compounds read low 0.966 | S. cerevisiae deletion strains, locus YOR316C, strain cot1, active compounds read low 0.987 | [26] 1 | [27] 0.998 | S. cerevisiae deletion strains, locus YPR119W, strain clb2, active compounds read low 0.996 | S. cerevisiae deletion strains, locus YPR141C, strain kar3, active compounds read low 0.975 | S. cerevisiae deletion strains, locus YPR163C, strain tif3, active compounds read low 0.991 | S. cerevisiae deletion strains, locus YPR167C, strain met16, active compounds read low 0.995 | S. cerevisiae deletion strains, strain wtn01, active compounds read low 0.997 | [29] 0.983

CCN(CC)C(=O)N[C@H]1C=C2c3cccc4[nH]cc(c34)C[C@H]2N(C)C1
inactive: [1] 1.01 | S. cerevisiae deletion strains, locus YAL040C, strain CLN3, active compounds read low 0.999 | S. cerevisiae deletion strains, locus YCL061C, strain MRC1 (second series), active compounds read low 1.01 | S. cerevisiae deletion strains, locus YDR363W, strain ESC2, active compounds read low 1.03 | S. cerevisiae deletion strains, locus YER002W, strain NOP16, active compounds read low 1.01 | [12] 1.02 | [21] 1.01 | S. cerevisiae deletion strains, locus YNL175C, strain NOP13, active compounds read low 0.996 | S. cerevisiae deletion strains, locus YNL197C, strain WHI3, active compounds read low 1.01 | S. cerevisiae deletion strains, locus YNL224C, strain SQS1, active compounds read low 1.02 | [24] 1.01 | S. cerevisiae deletion strains, locus YOR083W, strain WHI5 (second series), active compounds read low 0.999 | [26] 0.998 | [27] 1
